AID504770: E. coli YBA685 growth inhibition, screen for V. cholerae RctB inhibitors; z-score (test concentration not listed); E. coli YBA685 rctB-dependent plasmid, OD600 growth, 3 h; stronger effect = lower value; 0.27% of 130,000 active; in the data active = z-score below about -2, passing the limit was not always enough
Ba CapD inh: CapD enzyme inhibition; z-score (test concentration not listed); purified CapD enzyme, fluorescence intensity read-out; stronger effect = lower value; 0.23% of 140,000 active; in the data active = z-score mostly below about -2.9, no sharp cut-off; inactive = mostly above about -1.9
Starred values were filed as active, the others as inactive; x = no result shown. The list is not random: actives were taken first. Their share in the collection is about 0.4%.

SMILES	AID504770	Ba CapD inh
O=C(NC(Cc1c[nH]c2ccccc12)C(=O)Nc1ccc(Br)cc1)OCc1ccccc1 (configuration not stated)	x	-0.23
O=C(NC1=NCCS1)c1cc2c(s1)CCC2	-2.4*	5.3
CC(=O)Nc1ccccc1SCc1cc(=O)n2ccsc2n1	-0.25	0.22
N#CCN(CC#N)C(=O)c1cccs1	1.9	-0.5
COC(=O)C1=C(C)OC(N)=C(C#N)C1c1ccc2c(c1)OCO2 (configuration not stated)	x	0.62
CCOC(=O)c1c(C)oc2ccc(OCC(=O)c3ccc(Br)cc3)cc12	x	-0.13
CN(C)/C=C/C=C/c1cc(=O)cc(/C=C/C=C/N(C)C)o1	-0.35	-15*
CCCCC1(C)OC(=O)C(=Cc2ccc(Br)o2)C(=O)O1 (configuration not stated)	-0.35	-4.4*
COc1ccc(-n2c(C(C)N3CCCCC3)n[nH]c2=S)cc1 (configuration not stated)	-5.2*	x
Nc1ccccc1C(=O)Cc1ccccc1	0.65	6.4
N#C/C(=C\c1ccco1)C(N)=S	-1.2	x
O=c1cccc2n1CC1CC2CN(c2nc(N3CCCCC3)nc(N3CCCCC3)n2)C1 (configuration not stated)	-2.7*	x
COc1ccc(/C=N/n2c(N(C(C)=O)C(C)=O)nc(-c3ccccc3)c2-c2ccccc2)cc1	x	-1.4
N#CCCN(C(=S)Nc1ccccc1Cl)C1CCCCC1	x	-0.43
C=CCSc1nnc(NC(=O)NC2CCCCC2)s1	-2.8*	x
CCNc1nc(-c2ccc(Br)cc2)cs1	0.15	-0.52
CCOC(=O)Nc1nc2c(F)c(F)c(F)cc2s1	-1.1	-0.4
Cc1ccc(C(=O)N2N=C(c3ccc(F)cc3)CC2(O)C(F)(F)F)cc1 (configuration not stated)	x	-0.35

Bioassay records deposited in PubChem BioAssay by ICCB-Longwood Screening Facility, Harvard Medical School.
